Screening results from PubChem BioAssay.
HT1080 IDH1KD tx: HT-1080 IDH1 knockdown cell toxicity (counter line) | Potency, µM (top dose mostly 46.1 µM), inactives show at the highest dose activity, negative = toxicity, hits mostly cytotoxic | HT-1080 IDH1 knockdown viability, ATP luminescence, 48 h | actives 2% (n = 360,000);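 note: 0% = DMSO wells and -100% = cell-free medium wells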
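CellTiter-Glo luminescence after 48 h compound exposure at 37 degrees C of IDH1-knockdown HT-1080 cells in 5% FBS RPMI. %Activity scaled between DMSO wells and cell-free media wells, with curves fitted and assigned curve classes.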
HT1080-NT tox: kills 2HG-producing HT-1080-NT fibrosarcoma cells; actives 1.6% (n = 360,000); HT-1080-NT fibrosarcoma viability, CellTiter-Glo ATP luminescence, 48 h; AID 686970; Potency, µM (doses to about 46.1 µM), for the others: at the top dose activity, negative = less viability, hits mostly cytotoxic;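 note: NT is the 2HG producing partner of a matched IDH1 knockdown line; 0% = DMSO-treated cells and -100% = media-only wells without cells; nearly all actives have a fitted effect of over 55% in size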
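HT-1080-NT fibrosarcoma cells (2HG-overproducing), 750 cells/well in RPMI with 5% FBS, dosed after 2 h and incubated 48 h at 37C. CellTiter-Glo luminescence normalized to DMSO and no-cell wells; concentration-response curves fitted and classed.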
HepG2 viability: counter-screen for TGF-b inhibitors: cytotoxicity in HepG2 cells; HepG2 CAGA-GFP viability, ATP luminescence, 18 h; Potency, µM (highest dose often 46.1 µM), without a hit: top-dose activity change, negative = cytotoxicity, actives largely listed as cytotoxic; actives 0.76% (n = 410,000)
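HepG2 CAGA-GFP cells (1000/well, DMEM with 1% FBS) received compound, then TGF-beta at 500 pg/mL final, and were incubated 18 hours at 37 degrees C. Viability was read by CellTiter-Glo luminescence. Media-only wells were set as complete cell-killing and DMSO as no toxicity.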
ATXN2 expr inh: reduces ATXN2 reporter expression in HEK-293 cells; HEK-293 ATXN2-luciferase reporter, luminescence, 24 h; Potency, µM (titrated, usually from 57 µM), for inactives: at the highest dose activity change, negative = inhibition, actives largely listed as inhibitors; actives 0.72% (n = 360,000); AID 1745845; note: % is set by controls: 0 for no effect and ±100 for the full control effect; nearly all actives have a fitted effect of over 55% in size
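qHTS (up to 57 uM final) was run with 24 h compound exposure of reporter cells at 37 °C. Each well was multiplexed: SteadyGlo luminescence measured ATXN2-luciferase expression after a fluorogenic Gly-Phe-AFC viability readout (25 uM final).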
TGFb inhibitor: TGF-b pathway inhibition; actives 1.2% (n = 410,000); HepG2 CAGA-GFP TGF-b/SMAD3 reporter, GFP fluorescence, 18 h; TGF-beta stimulated, 500 pg/mL final; AID 588855; Potency, µM (top dose mostly 46.1 µM), without a hit: top-dose activity, negative = inhibition, actives largely listed as inhibitors; note: % is set by controls: 0 for no effect and ±100 for the full control effect; nearly all actives have a fitted effect of over 65% in size
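Per well, imaged GFP fluorescence of HEPG2 CAGA-GFP cells gives the signal; cells get compound, then TGF-beta (500 pg/mL final), 18 h at 37 degrees C; %Activity versus -TGF-beta and +DMSO controls.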
ATXN viability: cell viability loss in ATXN counter-screen | S2 cells (HEK-293 line with an ATXN2-luciferase reporter) viability, CellTiter-Fluor protease fluorescence, 24 h | Potency, µM (titrated, usually from 56.7 µM), actives largely listed as cytotoxic | actives 0.49% (n = 400,000) | AID 651635; note: nearly all actives have a fitted effect of over 40% in size
Numbers without * were called inactive; [ ] = dose if it differs, or a comment. An excerpt weighted towards active compounds, which were near 3.8% of everything screened. Calls come from the whole dose curve; as a rule, active = well fitted curve in the direction sought with a large enough effect; inconclusive = small, poorly fitted or top-dose-only effect, or another doubt; inactive = no such curve, though single readings can be large; an effect the other way counts as inactive or inconclusive. Potency is the fitted concentration of half-maximal effect.

Results for O=C(NCc1cccnc1)c1ccc(NC(=O)c2ccc([N+](=O)[O-])cc2)cc1 ?
HT1080 IDH1KD tx: 14.6µM*; HT1080-NT tox: inconclusive; HepG2 viability: -4.3%; ATXN2 expr inh: -22.5%; TGFb inhibitor: -15.0%; ATXN viability: inactive

Results for Cc1ccc2sc(N(CCCN(C)C)C(=O)c3ccc(S(=O)(=O)N(C)C4CCCCC4)cc3)nc2c1C ?
HT1080 IDH1KD tx: inconclusive; HT1080-NT tox: -11.5%; HepG2 viability: -112.1%; ATXN2 expr inh: inconclusive; TGFb inhibitor: inconclusive

What do the screens show for `COc1cccc(Nc2nc3cc(C)ccc3nc2NS(=O)(=O)c2ccc(Cl)cc2)c1`?
HepG2 viability: -35.6%; ATXN2 expr inh: -2.4%; TGFb inhibitor: 7.94µM*; ATXN viability: inconclusive

What do the screens show for `CSc1ccc(/C=C/C(=O)Nc2ccccc2)cc1`?
HT1080 IDH1KD tx: inconclusive; HT1080-NT tox: inconclusive; HepG2 viability: -41.2%; ATXN2 expr inh: -1.5%; TGFb inhibitor: 15.6%; ATXN viability: inactive

What do the screens show for `Oc1cc(OCc2ccccc2)ccc1-c1[nH]ncc1-c1ccccc1`?
HT1080 IDH1KD tx: 23.1µM*; HT1080-NT tox: 16.4µM*; HepG2 viability: 20µM*; ATXN2 expr inh: inconclusive; TGFb inhibitor: inconclusive; ATXN viability: inconclusive

What do the screens show for `COc1ccc(CN2CCN(Cc3ccc4cc(F)ccc4n3)CC2CCO)c(C)c1C` (configuration not stated)?
HT1080 IDH1KD tx: 18.4µM*; HT1080-NT tox: inconclusive; HepG2 viability: -32.5%; ATXN2 expr inh: -26.9%; TGFb inhibitor: inconclusive; ATXN viability: inactive

What do the screens show for `Cn1c(/C=N/Nc2nc3ccccc3[nH]2)nc2ccccc21`?
HT1080 IDH1KD tx: inconclusive; HT1080-NT tox: -29.6%; HepG2 viability: -23.8%; ATXN2 expr inh: 52.8%; TGFb inhibitor: inconclusive; ATXN viability: inactive

Results for CC(C)(C)c1ccc(OCc2nc3ccccc3n2CCOc2ccccc2)cc1 ?
HepG2 viability: -36.4%; ATXN2 expr inh: -7.4%; TGFb inhibitor: -12.9%; ATXN viability: inconclusive

How did Cc1ccc(S(=O)(=O)Nc2ccc3c(c2)CC(=O)N([C@H](C)CO)C[C@@H](C)[C@H](CN(C)Cc2ccc(-c4ccccc4)cc2)O3)cc1 do in these assays?
HT1080 IDH1KD tx: inconclusive; HT1080-NT tox: inconclusive; HepG2 viability: -93.3%; ATXN2 expr inh: inconclusive; TGFb inhibitor: 11.2µM*; ATXN viability: 22.4µM*

Results for CCC(C)NCCOCCOc1ccc(Cl)c(C)c1C (configuration not stated) ?
HT1080 IDH1KD tx: 20.6µM*; HT1080-NT tox: inconclusive; HepG2 viability: -17.8%; ATXN2 expr inh: -22.4%; TGFb inhibitor: -30.2%; ATXN viability: inactive

Results for Cn1cnc(=N)c2[nH]cnc21 ?
ATXN2 expr inh: 291.6%

What do the screens show for `N=c1n(Cc2ccc(Cl)cc2)c2ccccc2n1CC(O)COc1ccccc1` (configuration not stated)?
HT1080 IDH1KD tx: 14.6µM*; HT1080-NT tox: 20.6µM*; HepG2 viability: -166.5%; ATXN2 expr inh: inconclusive; TGFb inhibitor: inconclusive

What do the screens show for `COc1ccc(C(=O)NC2CCCc3ccccc32)cc1[N+](=O)[O-]` (configuration not stated)?
HT1080 IDH1KD tx: 14.6µM*; HT1080-NT tox: inconclusive; HepG2 viability: 1.8%; ATXN2 expr inh: -23.7%; TGFb inhibitor: -12.7%; ATXN viability: inactive

How did Cc1ccc2occ(CC(=O)Nc3ccc(S(N)(=O)=O)cc3)c2c1 do in these assays?
HepG2 viability: -5.0%; ATXN2 expr inh: -8.3%; TGFb inhibitor: 0.9%; ATXN viability: inactive

How did COC(=O)[C@]12CCCCC=C1N(CCC1=CCCCC1)C(=O)[C@H](CC(=O)NCc1cccc3ccccc13)C2 do in these assays?
HT1080 IDH1KD tx: 16.4µM*; HT1080-NT tox: inconclusive; ATXN2 expr inh: 0.0%

What do the screens show for `CCNc1nc(-c2sc(NC(=O)C(C)(C)C)nc2C)c(-n2cc(-c3ccccc3)nn2)s1`?
HT1080 IDH1KD tx: inconclusive; HT1080-NT tox: inconclusive; ATXN2 expr inh: 14.1µM*

Results for Cc1cccc(OCC(=O)Nc2ccc3c(c2)nc(CCN2CCN(c4ccccn4)CC2)n3C)c1 ?
HT1080 IDH1KD tx: inconclusive; HT1080-NT tox: -20.6%; HepG2 viability: -9.0%; ATXN2 expr inh: 14.1µM*; TGFb inhibitor: -28.7%; ATXN viability: inconclusive

What do the screens show for `C/C(=N\NC(=O)CSCc1ccc([N+](=O)[O-])cc1)c1ccccc1O`?
HT1080 IDH1KD tx: -19.5%; HT1080-NT tox: -5.2%; HepG2 viability: -17.9%; ATXN2 expr inh: 17.8µM*; TGFb inhibitor: inconclusive; ATXN viability: inconclusive

What do the screens show for `CCN(CC)CCN(C(=O)/C=C/c1cccs1)c1nc2ccc(Cl)cc2s1`?
HT1080 IDH1KD tx: inconclusive; HT1080-NT tox: 13.2%; HepG2 viability: -7.5%; TGFb inhibitor: -6.7%; ATXN viability: inactive

How did COc1ccc(OC)c(Nc2ncnc3c2cnn3-c2cccc(Cl)c2)c1 do in these assays?
HepG2 viability: -18.1%; ATXN2 expr inh: -16.3%; TGFb inhibitor: 1.6%; ATXN viability: inconclusive

What do the screens show for `O=C(N/N=C/c1ccc(OCc2ccccc2)cc1)c1ccncc1`?
HT1080 IDH1KD tx: -4.0%; HT1080-NT tox: -19.3%; HepG2 viability: -1.4%; TGFb inhibitor: 10.3%; ATXN viability: inactive

How did CCN(CC)CCN(C(=O)CCS(=O)(=O)c1ccccc1)c1nc2cc(C)cc(C)c2s1 do in these assays?
HT1080 IDH1KD tx: inconclusive; HT1080-NT tox: inconclusive; HepG2 viability: 17.8µM*; ATXN2 expr inh: -29.6%; TGFb inhibitor: 15.8µM*; ATXN viability: inactive

What do the screens show for `Fc1cc(NC(=S)NCc2ccc(CNC(=S)Nc3ccc(Cl)c(F)c3)cc2)ccc1Cl`?
HT1080 IDH1KD tx: -22.3%; HT1080-NT tox: -25.6%; HepG2 viability: 2.82µM*; TGFb inhibitor: inconclusive; ATXN viability: inconclusive

How did Cc1ccc(CN2C(=O)C(=O)c3cc(C)ccc32)cc1 do in these assays?
HT1080 IDH1KD tx: -9.6%; HT1080-NT tox: -5.2%; HepG2 viability: -13.5%; ATXN2 expr inh: 3.8%; TGFb inhibitor: inconclusive; ATXN viability: inconclusive

Results for COc1cccc(NC(=O)C2CCCN(c3ncnc4onc(-c5ccc(F)cc5)c34)C2)c1 (configuration not stated) ?
HepG2 viability: -25.8%; ATXN2 expr inh: 1.5%; TGFb inhibitor: -26.1%; ATXN viability: inactive

Results for CC(C)c1ccc(NC(=O)N2c3ccccc3Sc3ccccc32)cc1 ?
HepG2 viability: -6.3%; ATXN2 expr inh: 15.5%; TGFb inhibitor: 7.1%; ATXN viability: inactive
